# Compounds without any hit were thinned out: in the full panel of roughly 83,000, 20% have a hit.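 Treatment: one concentration, 48 hours, 96-well format. Scoring: percent growth, with anything below 10 considered active.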 Calls of active or inactive are those of the source.
# Tested on: NCI/ADR-RES ovarian
# Experiment: NCI-60 one-dose screen, 48 h (100 = growth as untreated, 0 = no growth, -100 = all killed)
# Conditions: 10 µM unless noted
# Description: Growth inhibition of the NCI/ADR-RES human […] tumor cell line is measured as a screen for anti-cancer activity. Cells are grown in 96 well plates and exposed to the test compound for 48 hours. Compounds are tested at a single concentration, which is 10^-5 M for most compounds. The reported endpoint is percent growth (GI% or GIPRCNT), where numbers from 0 - 100% represent growth inhibition, and numbers from -100% - 0 represent cell death. For example, a value of 40 represents 60% growth inhibition. A value of 0 means no net growth occurred over the course of the experiment. A value of -40 indicates 40% of cells at the beginning of the experiment died by the end of the experiment. A value of -100 means all cells are dead at the end of the experiment.
# NCI-60 Human Tumor Cell Lines Screen was performed using the standard one-dose NCI protocol, which is described in more detail at https://dtp.cancer.gov/discovery_development/nci-60/default.htm.
# Compounds with GIPRCNT values below 10 were considered active. Activity score was based on GIPRCNT using the following formula: […]
# Score is 0 for GIPRCNT values of 100 or above, 50 for GIPRCNT values of 0, and 100 for GIPRCNT values of -100.
row,SMILES,growth
1,O=C(N/N=C/c1ccc(Br)s1)c1[nH]c2ccc(Br)cc2c1-c1ccccc1,16.6% (inactive)
2,CN1CCc2c(sc3ncnc(N/N=C/c4ccc(Cl)c(Cl)c4)c23)C1,29.6% (inactive)
3,C[C@@H]1CN(c2ccc3ncc(C#Cc4cncc(C(=O)Nc5ccc(CN6CCN(C)CC6)c(C(F)(F)F)c5)c4)n3n2)C[C@H](C)O1,-8.65% (active)
4,CSCCC(C(=O)O)N1C(=O)/C(=C/c2ccc(O)c(O)c2)SC1=S (stereo not given),108% (inactive)
5,N#Cc1c(-c2ccc(Cl)cc2)nc(SCc2ccccc2)nc1N1CCNCC1,65.6% (inactive)
6,NS(=O)(=O)c1cccc(Nc2nc(SCC(=O)c3ccc(Cl)cc3)nc3ccccc23)c1,91.1% (inactive)
7,Cn1c(SCC(=O)Nc2ccc(-c3nc4ccc([N+](=O)[O-])cc4[nH]3)cc2)nc2ccccc2c1=O,88.9% (inactive)
8,Cc1ccc(C(=O)Nc2cccc(C(F)(F)F)c2)cc1Nc1nc(-c2cnccn2)nc2c1cnn2C,75.6% (inactive)
9,COc1ccc(/C=N/Nc2ccnc3cc(Cl)ccc23)cc1Cl,0.936% (active)
10,N#Cc1ccc(/C=N/NC(=O)c2[nH]c3ccc(Br)cc3c2-c2ccccc2)s1,9.75% (active)
11,CCOc1ccc([C@H]2C(C(=O)c3ccc(Cl)cc3)C3(N[C@@H]2c2ccccc2)C(=O)Nc2ccc(Br)cc23)cc1 (stereo not given in full),64.7% (inactive)
12,O=c1[nH]c2ccc(Cl)cc2cc1CSc1ccccc1Nc1nccc(-c2ccc(Cl)cc2)n1,117% (inactive)
13,N/C(=N\c1nc2c(Cl)cc(Cl)cc2s1)C(Cl)(Cl)Cl,68.3% (inactive)
14,COC(=O)C(C)NS(=O)(=O)/N=C1\NC(=O)NC1=C(Cl)Cl (stereo not given),105% (inactive)
15,Cc1[nH]nc2ncc(C#Cc3cncc(C(=O)Nc4ccc(CN5CCN(C)CC5)c(C(F)(F)F)c4)c3)cc12,78% (inactive)
16,O=C(CSc1nc2sc3c(c2c(=O)n1-c1ccc(Cl)cc1)CCCC3)NNC(=O)Nc1ccc(Cl)c(C(F)(F)F)c1,61% (inactive)
17,COc1ccc(-c2nc3ccc(-c4nnc(SCC(=O)Nc5ccc(C(=O)/C=C/c6ccc(Cl)cc6)cc5)o4)cc3[nH]2)cc1OC,108% (inactive)
18,COc1cc(/C=C/C(=O)c2ccc(Cl)cc2)ccc1Oc1nc(NCCO)nc(N2CCOCC2)n1,105% (inactive)
19,Cc1c(Nc2nnc(SCC(=O)Nc3sc4c(c3C#N)CCCC4)s2)c(=O)n(-c2ccccc2)n1C,99.5% (inactive)
20,CC(C)(C)Nc1nc2c(OCCc3ccccc3)cccn2c1-c1ccc(Cl)cc1,4.99% (active)

row,SMILES,growth
1,CC(=O)Oc1ccccc1C(=O)Nc1cc(C(C)C)ccc1C,9.16% (active)
2,O=C(CSc1nc2sc3c(c2c(=O)n1-c1ccc(Cl)cc1)CCCC3)N/N=C/c1ccc(F)cc1,104% (inactive)
3,N=C1CC(=O)NN1C(=O)CSc1nc2sc3c(c2c(=O)n1-c1ccc(Cl)cc1)CCCC3,115% (inactive)
4,NS(=O)(=O)c1cccc(Nc2nc(SCC(=O)c3ccc(Br)cc3)nc3ccccc23)c1,82.8% (inactive)
5,N#Cc1c(-c2ccc(Cl)cc2)nc2c(-c3ccccc3)c(Nc3ccccc3)nn2c1N,38.9% (inactive)
6,Cc1ccc2ccc3ccc(C)nc3c2n1.Cc1ccc2ccc3ccc(C)nc3c2n1.Oc1c(Cl)cc(Cl)c2ccc(CN3CCCCC3)nc12.[Ru],-24.4% (active)
7,COc1cccc(COc2ccc(/C=C3/C(=O)Nc4cc(Cl)ccc43)cc2)c1,90.3% (inactive)
8,CC(C)NC(=O)c1cc(-c2ccc(NC(=O)Nc3ccc(N4CCOCC4)c(C(F)(F)F)c3)cc2)nc2cccnc12,78.4% (inactive)
9,N#Cc1nc(-c2ccccc2)oc1N1CC[C@@H](CO)C1,102% (inactive)
10,C#Cc1nc(C2=C(C)/C(=N/OCc3ccccc3)CC2)cs1,-3.32% (active)
11,COc1ccc(-c2cc(C(=O)N=Nc3c(O)[nH]c4ccccc34)c3ccccc3n2)cc1OC,92.1% (inactive)
12,COc1cccc(-c2nn(-c3ccccc3)cc2-c2ccnc(N3CCN(C(=O)c4ccccc4)CC3)c2)c1,43.4% (inactive)
13,O=C(c1ccc(Cl)cc1)C1[C@H](c2ccc(Cl)cc2)[C@@H](c2ccccc2)NC12C(=O)Nc1ccc(Br)cc12 (stereo not given in full),28.8% (inactive)
14,O=C(c1ccc(O)cc1)C1[C@H](c2ccc(Cl)cc2)[C@@H](c2ccccc2)NC12C(=O)Nc1ccc(Cl)cc12 (stereo not given in full),36.2% (inactive)
15,COc1cc(/C=C/C(=O)c2ccc(C(F)(F)F)cc2)ccc1Oc1nc(NCCO)nc(N2CCOCC2)n1,96.7% (inactive)
16,Cc1cccc(/C=C/c2nn3c(-c4ccco4)nnc3s2)c1,91.6% (inactive)
17,CC(C)(O)c1cncc(-c2ccc3ncnc(N4CCc5cc(F)c(Cl)cc54)c3c2)c1,31.1% (inactive)
18,N[C@@H](Cc1cn(-c2ccnc3ccccc23)nn1)C(=O)O,103% (inactive)
19,O=C(CN1CCOCC1)NNc1ncnc2ccccc12,104% (inactive)
20,[Cl][Ru].c1ccc(-c2cc(-c3ccccn3)nc(-c3ccccn3)c2)cc1.c1ccc(-c2ccnc3c2ccc2c(-c4ccccc4)ccnc23)cc1,93.7% (inactive)
